Inconclusive results are not listed. Activity calls are given as the source filed them. Calls follow the shape of the dose curve; as a rule, active = well fitted inhibition curve with a large enough effect; inconclusive = small, poorly fitted or top-dose-only effect; inactive = flat fitted curve, though single readings scatter.
Key:
Test in all cases: qHTS profiling for inhibitors of Plasmodium falciparum proliferation (AID 504749); also: nearly all actives have a fitted effect of over 60% in size
Conditions in all cases: P. falciparum in erythrocytes, SYBR Green DNA, 72 h; series mostly up to 28.7 µM
CP250 = test system: CP250
How it was run: (§1)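 Parasite proliferation within erythrocytes, 72 h exposure. Endpoint: SYBR Green I fluorescence after overnight lysis at room temperature. Controls: 0.29 uM artemisinin, DMSO.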

CP252 = test system: CP252
How it was run: as §1

CP256 = test system: CP256
How it was run: as §1

CP260 = test system: CP260
How it was run: as §1

CP262 = test system: CP262
How it was run: as §1

CP265 = test system: CP265
How it was run: as §1

CP266 = test system: CP266
How it was run: as §1

CP268 = test system: CP268
How it was run: as §1

CP269 = test system: CP269
How it was run: as §1

CP286 = test system: CP286
How it was run: as §1

CP291 = test system: CP291
How it was run: as §1

CP297 = test system: CP297
How it was run: as §1

CP305 = test system: CP305
How it was run: as §1

CP315 = test system: CP315
How it was run: as §1

CP325 = test system: CP325
How it was run: as §1

CP329 = test system: CP329
How it was run: as §1

CP335 = test system: CP335
How it was run: as §1

DFO2036 = test system: DFO2036
How it was run: as §1

DIV14 = test system: DIV14
How it was run: as §1

DIV17 = test system: DIV17
How it was run: as §1

Measured: Potency

O[C@H]1[C@H]2[C@H](O)CCCN2C[C@H]1O
inactive: all assays above

CCC1(c2ccccc2)C(=O)NC(=O)N(C(=O)c2ccccc2)C1=O (centres undefined)
not listed: DIV17
inactive: all other assays above

CCCCCCCCOC(=O)c1ccccc1C(=O)OCCCCCCCC
inactive: all assays above

CCCCCl
inactive: all assays above

O=C1CCO1
inactive: all assays above

O=[N+]([O-])C(Br)(CO)CO
inactive: all assays above

CC(C)CCON=O
inactive: all assays above

C[N+]1(C)C2CCC1CC(OC(=O)c1c[nH]c3ccccc13)C2 (centres undefined)
inactive: all assays above

S=C=S
inactive: all assays above

CCCC(C)C1(CC)C(=O)NC(=O)NC1=O (centres undefined)
inactive: all assays above

O=C(O)C(Cl)(Cl)Cl
inactive: all assays above

N#CN
inactive: all assays above

CCOC(=O)c1ccccc1C(=O)OCC
inactive: all assays above

CCC(N)Cc1c[nH]c2ccccc12 (centres undefined)
inactive: all assays above

O=S(=O)(O)c1cc(O)ccc1O
inactive: all assays above

ClCC1CO1 (centres undefined)
inactive: all assays above

O=C1C2CC=CCC2C(=O)N1SC(Cl)(Cl)Cl (centres undefined)
inactive: all assays above

CC(=O)OO
inactive: all assays above

CN1c2ccccc2C(NCCCCCCC(=O)O)c2ccc(Cl)cc2S1(=O)=O (centres undefined)
inactive: all assays above

CC(Cc1ccccc1)NC=O (centres undefined)
inactive: all assays above

COc1ccc(OC)c(C(O)C(C)N)c1 (centres undefined)
inactive: all assays above

O=c1[nH]c(=O)n(Cl)c(=O)n1Cl
inactive: all assays above

O=C1CCCCC1CN1CCCCC1 (centres undefined)
inactive: all assays above

CC(C)(O)C1C2OC(=O)C1C1(O)CC3OC34C(=O)OC2C14C (centres undefined)
inactive: all assays above

O=Cc1ccco1
inactive: all assays above

FC(F)OC(F)(F)C(F)Cl (centres undefined)
inactive: all assays above

Clc1ccc(Cl)cc1
inactive: all assays above

[O]=[Cd]
inactive: all assays above

O=C(OCCN1CCCCC1)C(O)(c1ccccc1)c1ccccc1
inactive: all assays above

O=C(NC(=O)c1c(F)cccc1F)Nc1ccc(Cl)c(Oc2ncc(C(F)(F)F)cc2Cl)c1
inactive: all assays above

From PubChem BioAssay (NCATS)
